Hits are enriched below; roughly 4.8% of the tested compounds scored in any of these assays.
DAX1 inh-1: DAX1 (NR0B1) inhibitors on StAR promoter, primary screen, cell-based, luminescence, SF-1 (NR5A1), full-length DAX-1 | HEK293T StAR-luciferase reporter, SF-1/DAX-1 repression relief | inhibition, % at 6.8 µM | hit rate 1.1% among 370,000;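 active = inhibition above the mean over all tested compounds plus 3 SD, cut at about 3.6% in these data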;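 also: 0% = DAX-1 cells with DMSO and 100% = cells lacking DAX-1 with DMSO; higher inhibition means more luminescence from relief of DAX-1 repression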
SMARCA2 activ: SMARCA2 (BRM) function activators, primary screen, cell-based, luminescence, high throughput; MG213 cells, MMTV-luciferase reporter, dexamethasone, overnight; activation, % at 9.1 µM; hit rate 1% among 370,000; in the data active = activation above about 7.8%;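 also: 0% = vehicle wells and 100% = reference activator wells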
hcDAF12 agonist: H. contortus DAF-12 nuclear receptor activators, primary screen, cell-based, luminescence, HEK293, lit1-tk-luc reporter; HEK293 hcDAF-12 lit1-tk-luc reporter; 0% DMSO, 100% Δ7-dafachronic acid; activation, % at 6.8 µM; hit rate 1.4% among 370,000;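 active = activation above the mean of all tested compounds plus 3 SD, cut at about 5.5% in these data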;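 also: 100% = response to 3 µM Δ7-dafachronic acid high control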
hgDAF-12 ag: H. glycines DAF-12 receptor agonists, primary screen, cell-based, luminescence, HEK293, GAL4 fusion, UAS-luciferase. HEK293 GAL4-hgDAF12 UAS-luciferase reporter, agonist luminescence; normalized to butyrate control. activation, % at 6.8 µM. hit rate 1.8% among 370,000. AID 687014, 2013;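 active = activation above a cutoff set at the mean of all screened compounds plus 3 SD, cut at about 10% in these data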;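 also: 0% = DMSO wells and 100% = sodium butyrate wells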
ssDAF12 agonist: S. stercoralis DAF-12 nuclear receptor activators, primary screen, cell-based, luminescence, HEK293, GRIP1 co-expression, lit1-tk-luc | Nuclear hormone receptor DAF-12 (Strongyloides stercoralis) | HEK293 ssDAF-12/GRIP1 lit1-tk-luc reporter; % of 3 µM dafachronic acid response | activation, % at 6.8 µM | hit rate 1% among 370,000;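 active = activation above the mean over all tested compounds plus 3 SD, cut at about 0.9% in these data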;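 also: 0% = DMSO-only wells and 100% = 3 µM delta7-dafachronic acid wells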
DAX1 inh-2: DAX1 (NR0B1) inhibitors, primary screen, cell-based, HEK293, Gal4-DAX1, luciferase luminescence; Nuclear receptor subfamily 0 group B member 1 (Homo sapiens), P51843; HEK293 Gal4-DAX1 luciferase reporter; inhibition, % at 6.75 µM; hit rate 0.99% among 340,000; AID 504766, 2011;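 active = inhibition above the mean over all tested compounds plus 3 SD, cut at about 4.2% in these data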;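 also: 0% = DAX1-transfected cells with DMSO and 100% = empty-vector control cells with DMSO; inhibition shows as a rise in luminescence from relieved DAX1 repression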
Target sequence (P51843 207-470 limits assumed): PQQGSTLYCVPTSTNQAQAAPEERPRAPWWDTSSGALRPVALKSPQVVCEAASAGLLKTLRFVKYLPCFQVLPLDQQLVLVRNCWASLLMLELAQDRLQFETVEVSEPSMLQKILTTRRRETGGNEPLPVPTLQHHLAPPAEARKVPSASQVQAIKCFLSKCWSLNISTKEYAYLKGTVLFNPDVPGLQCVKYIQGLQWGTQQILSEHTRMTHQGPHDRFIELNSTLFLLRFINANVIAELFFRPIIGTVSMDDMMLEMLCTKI
SMARCA2 act conf: SMARCA2 (BRM) function activators, confirmation, cell-based, luminescence, triplicate. hit rate 30% among 3,500. AID 652260, 2013. shares compounds with SMARCA2 activ. activation, % at 9.1 µM. MG213 cells, MMTV-luciferase with dexamethasone, overnight; MG213 cells expressing E1A, Rb sequestered; DMSO wells 0%, reference activator 100%;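 active = activation above its plate's cutoff, the mean activation of tested wells plus 3 SD, cut at about 7.9% in these data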
VP16 Luc act: GAL4-VP16 luciferase reporter activation, counter-screen for SMARCA2 (BRM) activator project, cell-based, pG5luc, luminescence, high throughput; activation, % at 9.1 µM; hit rate 41% among 3,500; AID 686939, 2013; shares compounds with SMARCA2 activ; HEK293 GAL4-VP16 pG5luc reporter; scaled: DMSO wells 0%, SAHA wells 100%;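 active = activation above the solvent-only control well mean plus 3 SD, averaged across control plates, cut at about 5.2% in these data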
Numbers without * were called inactive; . = no result shown.

SMILES | DAX1 inh-1 | SMARCA2 activ | hcDAF12 agonist | hgDAF-12 ag | ssDAF12 agonist | DAX1 inh-2 | SMARCA2 act conf | VP16 Luc act
O=C(/C=C/c1ccc(S(=O)(=O)N2CCOCC2)cc1)Nc1cc(F)ccc1F | 1 | 9.0* | 0 | 10 | -1 | 0 | 5 | 5
CCOC(=O)c1ccc(NC(=O)NCc2c(C)nn(CC)c2C)cc1 | -1 | -1 | -2 | -2 | -2 | 0 | . | .
O=C(CSc1nnc2ccccn12)Nc1ncc(Cl)cc1Cl | 0 | 9.5* | 2 | 5 | 0 | 3 | 8.4* | 3
COC(=O)C1CN(Cc2cn(Cc3ccc(F)cc3)nn2)CCS(=O)(=O)N1Cc1ccc(OC)cc1 (configuration not stated) | 0 | -4 | -4 | 2 | -2 | . | . | .
COC(=O)[C@H](C(C)C)N1Cc2nnn(CC3CCCCC3)c2-c2cc(F)ccc2S1(=O)=O | -1 | -3 | -3 | 1 | -2 | . | . | .
COC(=O)[C@]12C[C@H](CC(=O)N3CCCCC3)C(=O)N(CCC3=CCCCC3)C1=C[C@H](C(C)C)O[C@@H]2C1CC1 | 0 | -2 | -1 | -2 | -2 | . | . | .
CCOC(=O)C1=C(C)N=c2s/c(=C3\C(=O)Nc4ccccc43)c(=O)n2C1c1ccc2c(c1)OCO2 (configuration not stated) | 0 | 11* | 4 | 1 | 0 | 2 | -2 | 0
O=C(NCc1ccco1)c1ccc2c(c1)N(Cc1ccccc1)C(=O)CS2=O (configuration not stated) | -1 | 2 | -2 | 2 | -2 | -1 | . | .
COc1ccc(C2=NN(C(=O)CN3CCOCC3)C(c3nc4ccccc4[nH]3)C2)cc1 (configuration not stated) | 2 | 11* | 4 | 10 | 0 | 1 | 7 | 7.6*
O=C(OCc1ccc(Br)cc1F)c1cc2ccccc2oc1=O | 0 | -1 | 1 | 3 | 0 | 0 | . | .
Cc1nc2c(C(=O)NCCC(C)C)c[nH]n2c(=O)c1Cl | 0 | 9.5* | 0 | -2 | -2 | 0 | 0 | 2
CCn1c2ccccc2c2cc(NC(=O)COC(=O)c3ccc(F)cc3Cl)ccc21 | 1 | -5 | -2 | 2 | -1 | . | . | .
Cc1cc(C(=O)NCc2cccs2)no1 | 0 | -1 | 0 | 2 | -2 | 1 | . | .
CCOc1ccc(NC(=O)NN2C(C)CCCC2C)cc1 (configuration not stated) | 0 | 15* | -2 | 0 | -2 | -1 | -5 | 0
CNC[C@@H]1OCc2cnnn2CCCC(=O)N([C@@H](C)CO)C[C@H]1C | 0 | -4 | 1 | 3 | -1 | . | . | .
Cc1ccc(NC(=O)Nc2ccc3c(c2)CCC3)cc1C | 3 | 2 | 2 | 4 | 0 | 0 | . | .
CS(=O)(=O)Nc1cccc(-c2cc(NC=O)c3ncc(-c4ccc(F)c(Cl)c4)n3c2)c1 | -2 | 9.1* | -3 | -1 | -2 | . | 6 | 2
O=C(O)c1cn(C2CCCCC2)c2ccccc2c1=O | 1 | 17* | 4 | 6 | -1 | 2 | -1 | 0
O=C(N/N=C\c1cccs1)c1ccccc1-n1cccc1 | -1 | 1 | 5 | 1 | 0 | 0 | . | .
CCOC(=O)CC[C@H]1CC[C@]2(CCCN(C(=O)C3CCCC3)C2)O1 | 0 | -4 | -1 | -2 | -1 | . | . | .
CCOc1cc(NC(=S)NCc2ccco2)c(OCC)cc1NC(=O)C1CC1 | 0 | 8.0* | 1 | 0 | -1 | -1 | -1 | 1
Cc1ccc(CN2CCN(c3ccccn3)CC2)s1 | 0 | 9.6* | -1 | 2 | -1 | 0 | 3 | 0
COc1ccc(-c2csc(NC(=O)c3c(C)noc3C)n2)cc1 | -2 | 0 | -2 | -2 | -1 | -1 | . | .
O=S(=O)(c1ccc(C(F)(F)F)cc1)N1CCCc2nc(-c3ccc(Br)cc3)ccc21 | 0 | 15* | 0 | 4 | 0 | . | -3 | 5
CSc1ccc(-c2csc(N3CCC(C(N)=O)CC3)n2)cc1 | . | . | 0 | 8 | -1 | . | . | .
SMILES | DAX1 inh-1 | SMARCA2 activ | hcDAF12 agonist | hgDAF-12 ag | ssDAF12 agonist | DAX1 inh-2 | SMARCA2 act conf | VP16 Luc act
CCc1cccc(-n2c(C)cc(O)cc2=O)c1 | 0 | -1 | -2 | -3 | -1 | . | . | .
CCOC(=O)[C@@]12CCCC=C1N(CCc1ccc(Cl)cc1)C(=O)[C@H]2CC(=O)NCC1CCCCC1 | 0 | -2 | -3 | 1 | -2 | . | . | .
C=CCN1C(=O)[C@H](CC(=O)NCC23CC4CC(CC(C4)C2)C3)[C@@]2(C(=O)OCC)CCCC=C12 | -2 | -3 | -3 | 0 | -1 | . | . | .
Cc1cc(NC(=O)c2ccco2)ccc1NC(=O)c1ccco1 | 0 | 9.7* | 4 | 5 | -1 | 0 | -1 | 1
CCS(=O)(=O)c1ccc2c(c1)N(S(C)(=O)=O)CC(C(=O)NCCOC)O2 (configuration not stated) | 1 | 12* | -1 | -1 | -1 | 0 | -1 | 1
Cc1cccc(NC(=O)/C(C#N)=C/c2ccccc2O)n1 | 1 | 12* | 5 | 8 | 1 | 1 | 5 | 6.7*
O=C(c1cccs1)N1CC[C@H]2[C@H](CCCN2Cc2ccc(F)cc2)C1 | 0 | 1 | -1 | 0 | -2 | . | . | .
CCC(O)(CC)C(=O)NN(C(=O)CCl)c1ccccc1 | -1 | 8.7* | -3 | -1 | -2 | -1 | 2 | 0
O=C(/C=C/c1c(Cl)cccc1Cl)NCCc1ccccc1 | 0 | 11* | -1 | 2 | -2 | 1 | 3 | 5
COc1ccc(N=Nc2ccc(N)nc2N)cc1 | 3 | 12* | 5 | 11* | 0 | 4.6* | 11* | 20*
CN(C)CCN(C(=O)c1ccco1)c1nc2cc3c(cc2s1)OCCO3 | 2 | 9.7* | 3 | 7 | -1 | 1 | 2 | 4
C=CCN(CC#Cc1ccc(C(F)(F)F)cc1)Cc1ccc(OC)cc1OC | -1 | 3 | -3 | -1 | -1 | . | . | .
CC(C)N1CCCCC(NC(=O)c2ccc(F)cc2)C1=O (configuration not stated) | 0 | 0 | -1 | 0 | -1 | . | . | .
Oc1ccccc1C=NN1CCN(Cc2ccccc2)CC1 | -1 | 1 | -1 | 6 | -1 | . | . | .
CS(=O)(=O)N(CC(=O)N1CCCCCC1)c1ccc2c(c1)OCCO2 | -1 | 8.0* | 3 | 1 | -1 | 1 | -3 | 1
